# Measurements reported in PubChem BioAssay.
# Calls of active or inactive are those of the source. Unless noted, the rule behind the calls is not given here.
# Columns and labels:
# [1] = system: Wnt5a (protein binding on small-molecule microarray); assay: Wnt5a binders on small-molecule microarray, primary screen, biophysical, 635/667 nm fluorescence (AID 1142); details: 635 nm fluorescence, higher = more signal;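 note: fluorescence read at 667 nm with signal to noise per printed feature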
# [2] = cell viability in Huh7 cells, primary screen, cytotoxicity control for HCV replication inhibitor project, CellTiter-Glo luminescence, basal, 48 h (AID 1143); details: Huh7 HCV replicon, higher = more signal, called active from +8 up or from −8 down;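 note: Huh7 hepatoma cells carrying a hepatitis C replication reporter with no stimulus; test concentration not given here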
# [3] = P. aeruginosa biofilm formation inhibitors, primary screen, PAO1 strain, BacTiter-Glo luminescence, LB-PBS (AID 1144); details: 12 h, higher = more signal
# [4] = CREB reporter modulators without forskolin, primary screen, cell-based, PC12, CRE-LacZ reporter, unstimulated (AID 1145); details: no forskolin, luminescence, 4.5 h, higher = more signal, called active from +8 up or from −8 down
# [5] = CREB reporter modulators under forskolin, primary screen, cell-based, PC12, CRE-LacZ reporter, forskolin-stimulated (AID 1146); details: luminescence, 4.5 h, higher = more signal, called active from +8 up or from −8 down;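 note: PC12 cells with 6xCRE LacZ reporter stimulated by forskolin 10 µM; beta-galactosidase reporter signal reflecting CREB driven transcription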
# [6] = target: Streptavidin (Streptomyces avidinii) (UniProt P22629); assay: streptavidin binders on small-molecule microarray, primary screen, artefact control for SMM compound annotation, biophysical, 635/667 nm fluorescence (AID 1147); details: streptavidin binding, higher = more signal;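 note: signal reflects streptavidin binding to arrayed compounds as a control protein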
# Chain of Streptavidin (Streptomyces avidinii) (P22629 whole entry, looked up): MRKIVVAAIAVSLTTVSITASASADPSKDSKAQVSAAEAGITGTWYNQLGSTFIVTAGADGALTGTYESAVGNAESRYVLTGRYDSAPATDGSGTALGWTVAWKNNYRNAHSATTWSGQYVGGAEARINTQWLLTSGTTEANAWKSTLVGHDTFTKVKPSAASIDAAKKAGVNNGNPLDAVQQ
# [7] = small-molecule binders of probe aInhba, primary screen, biochemical, small-molecule microarray, 635/667 nm fluorescence (AID 1148); details: higher = more signal;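 note: score merges 667nm spot fluorescence with signal-to-noise for antibody binding to printed compounds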
# Torsin-1A (Homo sapiens) [8] = target: Torsin-1A (Homo sapiens) (UniProt O14656); assay: torsin A binders from cell lysate, primary screen, small-molecule microarray, wild-type, 635/667 nm (AID 1149); details: COS7 hTOR1A-WT lysate, 635 nm fluorescence, higher = more signal
# Chain of Torsin-1A (Homo sapiens) (O14656 whole entry, looked up): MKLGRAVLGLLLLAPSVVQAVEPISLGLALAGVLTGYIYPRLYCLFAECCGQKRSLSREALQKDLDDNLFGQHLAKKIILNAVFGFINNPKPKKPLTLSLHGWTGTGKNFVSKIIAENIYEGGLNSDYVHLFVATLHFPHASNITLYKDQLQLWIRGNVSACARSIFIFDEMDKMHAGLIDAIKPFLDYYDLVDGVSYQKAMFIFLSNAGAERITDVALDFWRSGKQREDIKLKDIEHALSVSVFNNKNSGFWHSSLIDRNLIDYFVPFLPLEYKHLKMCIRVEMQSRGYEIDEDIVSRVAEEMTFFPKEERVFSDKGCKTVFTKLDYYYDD
# Torsin-1A (Homo sapiens) [9] = target: Torsin-1A (Homo sapiens) (UniProt O14656); assay: small-molecule binders of mutant TOR1A in lysate, primary screen, cell lysate, small-molecule microarray, COS7 lysate, 635/667 nm fluorescence (AID 1150); details: COS7 hTOR1A mutant lysate, 635 nm fluorescence, higher = more signal;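 note: score pools 667 nm emission and signal to noise measuring lysate protein binding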
# [10] = system: Sonic hedgehog protein (Shh); assay: small-molecule binders of Shh protein, primary screen, biochemical, small-molecule microarray, 635/667 nm fluorescence (AID 1151); details: small-molecule microarray binding, 635 nm fluorescence; higher = more signal;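 note: Shh protein binding to compounds spotted on small-molecule microarray slides; score combines spot fluorescence intensity with signal-to-noise across triplicate slides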
# [11] = E. coli DRC41 culture turbidity changes, primary screen, E. coli filamentation inducer project, strain DRC41, OD650, 48 h (AID 1152);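 note: E. coli MC1000 strain DRC41 lacking acrAB efflux pump and sulA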; details: E. coli DRC41 (acrAB sulA), higher = more signal, called active from +8 up or from −8 down
# [12] = small-molecule binders of probe aLefty1, primary screen, biochemical, small-molecule microarray, 635/667 nm fluorescence (AID 1153); details: higher = more signal;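 note: score merges spot fluorescence with signal-to-noise ratio from the scanned slide images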
# [13] = PSAC antagonists in infected red cells, primary screen, cell-based, P. falciparum Indochina, OD700, 1 h (AID 1154); details: P. falciparum Indochina infected RBC osmotic lysis, higher = more signal, called active from +8 up or from −8 down
# [14] = PSAC antagonists in infected red cells, primary screen, cell-based, P. falciparum Indochina, OD700, 2 h (AID 1155);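 note: lysis reports solute entry through the parasite surface anion channel PSAC; channel blockers reduce lysis of infected cells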; details: P. falciparum Indochina infected erythrocytes, osmotic lysis OD700; higher = more signal, called active from +8 up or from −8 down
# [15] = osmotic lysis modulators in infected erythrocytes, primary screen, PSAC antagonist project, cell-based, P. falciparum Indochina, OD700, 3 h (AID 1156); details: higher = more signal, called active from +8 up or from −8 down
# [16] = PSAC antagonists in infected red cells, primary screen, cell-based, P. falciparum Indochina, OD700, 18 h (AID 1157); details: P. falciparum Indochina infected erythrocytes, osmotic lysis OD700, 18 h; higher = more signal, called active from +8 up or from −8 down
# [17] = modulators of S6 phosphorylation in cells, primary screen, cell-based, A549, cytoblot, luminescence, serum-stimulated (AID 1158); details: A549 phospho-S6 cytoblot, 5 h, higher = more signal;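 note: serum-stimulated A549 lung adenocarcinoma cells; signal is phosphorylated S6 detected by cytoblot immunostaining with HRP secondary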
# [18] = target: NADPH oxidase 2 (Homo sapiens) (UniProt P04839); assay: NOX2-dependent H2O2 signal modulators, primary screen, NOX inhibitor project, cell-based, HEK293-NOX2, PMA-stimulated, Amplex Red fluorescence (AID 1159); details: 45 min, higher = more signal, called active from +8 up or from −8 down; note: test concentration not given here
# Chain of NADPH oxidase 2 (Homo sapiens) (P04839 whole entry, looked up): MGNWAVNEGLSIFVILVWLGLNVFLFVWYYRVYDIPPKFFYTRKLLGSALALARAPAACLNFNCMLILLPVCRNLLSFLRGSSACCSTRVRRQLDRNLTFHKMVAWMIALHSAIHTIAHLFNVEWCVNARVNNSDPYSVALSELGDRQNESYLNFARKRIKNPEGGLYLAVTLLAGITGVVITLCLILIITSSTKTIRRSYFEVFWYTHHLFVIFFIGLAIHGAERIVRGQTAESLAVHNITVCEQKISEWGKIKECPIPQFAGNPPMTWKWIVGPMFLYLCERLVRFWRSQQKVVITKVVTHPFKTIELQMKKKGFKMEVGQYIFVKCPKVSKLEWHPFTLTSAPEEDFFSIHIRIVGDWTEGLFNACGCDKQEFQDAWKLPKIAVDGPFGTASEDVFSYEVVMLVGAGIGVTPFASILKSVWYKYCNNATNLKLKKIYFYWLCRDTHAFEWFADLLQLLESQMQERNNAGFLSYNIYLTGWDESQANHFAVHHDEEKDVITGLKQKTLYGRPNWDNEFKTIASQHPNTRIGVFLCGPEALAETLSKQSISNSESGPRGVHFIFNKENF
# [19] = target: NADPH oxidase 4 (Homo sapiens) (UniProt Q9NPH5); assay: NOX4-dependent H2O2 signal modulators, primary screen, NOX inhibitor project, cell-based, HEK293-NOX4, tetracycline-induced, Amplex Red fluorescence (AID 1160); details: 45 min, higher = more signal, called active from +8 up or from −8 down
# Chain of NADPH oxidase 4 (Homo sapiens) (Q9NPH5 whole entry, looked up): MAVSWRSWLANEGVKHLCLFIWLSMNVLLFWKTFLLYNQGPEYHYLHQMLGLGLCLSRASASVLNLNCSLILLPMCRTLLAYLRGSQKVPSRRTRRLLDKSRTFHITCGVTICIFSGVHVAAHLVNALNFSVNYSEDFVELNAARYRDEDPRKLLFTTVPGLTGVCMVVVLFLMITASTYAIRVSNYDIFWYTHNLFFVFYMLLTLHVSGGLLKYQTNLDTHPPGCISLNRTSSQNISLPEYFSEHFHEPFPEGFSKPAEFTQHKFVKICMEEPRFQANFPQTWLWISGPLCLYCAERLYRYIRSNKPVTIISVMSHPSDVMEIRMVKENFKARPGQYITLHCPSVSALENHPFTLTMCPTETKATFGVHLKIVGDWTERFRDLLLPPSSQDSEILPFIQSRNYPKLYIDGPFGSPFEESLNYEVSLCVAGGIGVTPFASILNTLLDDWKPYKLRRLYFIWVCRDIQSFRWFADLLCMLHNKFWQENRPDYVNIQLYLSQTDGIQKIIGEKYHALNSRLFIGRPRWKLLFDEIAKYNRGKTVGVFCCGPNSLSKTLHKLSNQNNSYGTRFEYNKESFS
# [20] = target: NADPH oxidase 5 (Homo sapiens) (UniProt Q96PH1); assay: NOX5-dependent H2O2 signal modulators, primary screen, NOX inhibitor project, cell-based, HEK293-NOX5, Amplex Red fluorescence (AID 1161); details: HEK293-NOX5, ionomycin, 45 min, higher = more signal
# Chain of NADPH oxidase 5 (Homo sapiens) (Q96PH1 whole entry, looked up): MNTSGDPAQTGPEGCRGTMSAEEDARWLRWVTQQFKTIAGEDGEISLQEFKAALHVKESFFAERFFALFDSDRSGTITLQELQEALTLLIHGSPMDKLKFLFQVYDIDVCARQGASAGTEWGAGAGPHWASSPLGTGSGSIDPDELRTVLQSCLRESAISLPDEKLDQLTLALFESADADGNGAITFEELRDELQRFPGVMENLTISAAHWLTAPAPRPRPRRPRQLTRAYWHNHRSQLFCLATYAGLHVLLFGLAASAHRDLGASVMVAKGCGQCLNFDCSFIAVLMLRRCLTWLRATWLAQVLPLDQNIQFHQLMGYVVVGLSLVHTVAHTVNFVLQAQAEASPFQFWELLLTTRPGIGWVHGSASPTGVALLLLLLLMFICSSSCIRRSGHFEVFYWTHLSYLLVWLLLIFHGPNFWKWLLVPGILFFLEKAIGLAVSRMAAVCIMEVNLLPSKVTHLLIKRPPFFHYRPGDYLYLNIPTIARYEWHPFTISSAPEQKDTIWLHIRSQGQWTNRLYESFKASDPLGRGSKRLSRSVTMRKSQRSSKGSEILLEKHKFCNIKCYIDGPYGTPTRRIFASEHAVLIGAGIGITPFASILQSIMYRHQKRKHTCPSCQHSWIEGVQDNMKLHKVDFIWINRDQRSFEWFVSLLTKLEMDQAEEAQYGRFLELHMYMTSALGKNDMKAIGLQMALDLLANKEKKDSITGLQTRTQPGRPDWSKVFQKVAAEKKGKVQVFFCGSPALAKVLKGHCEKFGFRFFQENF
Structure (SMILES),composite z-score [1],z-score [2],z-score [3],z-score [4],z-score [5],composite z-score [6],composite z-score [7],composite z-score (Torsin-1A (Homo sapiens) [8]),composite z-score (Torsin-1A (Homo sapiens) [9]),composite z-score [10],z-score [11],composite z-score [12],z-score [13],z-score [14],z-score [15],z-score [16],z-score [17],z-score [18],z-score [19],z-score [20]
COC(=O)C(CC#Cc1ccc2c(c1)[C@]1(C(=O)N2)[C@H](c2ccccc2OCCO)N2[C@H](c3ccccc3)[C@H](c3ccccc3)OC(=O)[C@H]2[C@@H]1C(=O)O)C(=O)OC,0.231,-0.323 (inactive),-0.367 (inactive),-0.375 (inactive),1.86 (inactive),0.517,0.29,0.19,1.14,0.279,0.456 (inactive),0.169,4.94 (inactive),0.569 (inactive),-7.69 (inactive),-0.0236 (inactive),-0.13,1.79 (inactive),-0.0833 (inactive),0.036
O=C1C2C=CC(C(O)C=Cc3ccc([N+](=O)[O-])cc3)N(n3cnnc3)C2C(=O)N1Cc1ccccc1 (stereo not given),0.0873,-0.274 (inactive),-0.871 (inactive),-0.368 (inactive),0.343 (inactive),1.1,0.0589,1.95,2.16,0.287,-0.892 (inactive),0.406,4.59 (inactive),1.03 (inactive),0.956 (inactive),0.83 (inactive),-0.584,-0.526 (inactive),-0.711 (inactive),-0.3
COC(=O)C(CC#Cc1ccc2c(c1)[C@]1(C(=O)N2)[C@H](c2ccccc2OCCO)N2[C@H](c3ccccc3)[C@H](c3ccccc3)OC(=O)[C@H]2[C@@H]1C(N)=O)C(=O)OC,0.136,-5.98 (inactive),0.502 (inactive),-0.0515 (inactive),1.02 (inactive),1.5,1.26,0.412,0.434,0.111,0.793 (inactive),1.81,7.57 (inactive),2.02 (inactive),1.44 (inactive),1.2 (inactive),-0.0528,2.12 (inactive),0.696 (inactive),1.51
C=C(CCCC)C(=O)CC[C@@H](OC(C)=O)c1ccc(CO)o1,0.52,-1.56 (inactive),-0.905 (inactive),-0.35 (inactive),0.516 (inactive),-0.918,-0.154,-0.0372,0.232,1.95,0.0002 (inactive),-0.0278,0.113 (inactive),0.0176 (inactive),-1.18 (inactive),0.184 (inactive),-0.0622,-1.23 (inactive),-0.538 (inactive),-2.37
O=C1OCCC=C[C@H]2OC34C=CCN(c5ccc(Cl)cc5)C(=O)[C@H]3N(CCCO)C(=O)[C@@H]4C12 (stereo not given in full),-0.047,-2.24 (inactive),-0.925 (inactive),-0.35 (inactive),-0.336 (inactive),-0.414,-0.227,-0.531,-1.56,0.0088,0.565 (inactive),-0.221,0.991 (inactive),-0.131 (inactive),0.319 (inactive),-0.652 (inactive),1.61,0.736 (inactive),-0.818 (inactive),0.215
NC(=O)[C@@H]1[C@H]2C(=O)O[C@H](c3ccccc3)[C@H](c3ccccc3)N2[C@H](c2ccc(OCCO)cc2)[C@@]12C(=O)Nc1ccc(C#CC3=CCCCC3)cc12,0.0384,-6.11 (inactive),-1.74 (inactive),-1.28 (inactive),-0.546 (inactive),0.778,0.0047,0.618,0.817,1.24,1.96 (inactive),0.189,3 (inactive),0.651 (inactive),-1.59 (inactive),-0.198 (inactive),1.1,0.814 (inactive),0.68 (inactive),2.3
CC(=O)NCCCC[C@@H]1NC(=O)[C@H]2C[C@@H](C(=O)NCCCCCNC(=O)CS)[C@@H](c3ccc(O)cc3)N2C1=O,0.0736,-0.47 (inactive),-0.589 (inactive),-0.122 (inactive),-0.112 (inactive),-0.502,0.0391,0.261,-0.711,0.468,-0.0078 (inactive),-0.12,1.94 (inactive),0.811 (inactive),-0.952 (inactive),0.425 (inactive),-0.591,0.772 (inactive),-2.06 (inactive),-0.294
CN(C)CCCCCCNC(=O)[C@@H]1C[C@@H]2C(=O)N[C@@H](CCCC[N+](C)(C)C)C(=O)N2[C@@H]1c1ccc(O)cc1,0.133,-0.217 (inactive),0.0162 (inactive),0.155 (inactive),-0.0457 (inactive),-0.253,-0.589,0.659,0.771,1.66,-0.3 (inactive),-0.612,1.59 (inactive),-0.375 (inactive),-0.604 (inactive),0.0077 (inactive),-0.607,-1.47 (inactive),-0.773 (inactive),-1.4
[N-]=[N+]=NCc1ccccc1[C@@H]1OC(c2ccc(OCCCO)cc2)=N[C@]1(CCS(=O)(=O)c1ccccc1)C(N)=O,1.2,-0.369 (inactive),1.47 (inactive),-0.128 (inactive),-0.785 (inactive),0.982,0.393,1.41,1.26,0.99,1.06 (inactive),0.428,26.4 (active),14.7 (active),0.618 (inactive),1.75 (inactive),-0.353,-0.282 (inactive),1.13 (inactive),2.23
